Compound activity from PubChem BioAssay.
PostGolgi ctrl – growth of the yeast control strain, post-Golgi counter-screen. efflux-deficient yeast background strain, growth absorbance A615, 16 h. inhibition, % at 10 µM. 98,000 compounds, 5% hits
CYP2C9 activ – CYP2C9 (human) activation; P11712; recombinant CYP2C9, luciferin-H conversion, luminescence; hits give high values; factor 1 = untreated enzyme, 0 = blocked; activation factor at 5 µM; 96,000 compounds, 1.4% hits;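 active = activation factor of 2 or more for CYP2C9 at a 5 µM dose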;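 also: 0 = sulfaphenazole-blocked wells and 1 = vehicle-only wells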
Target sequence (P11712 whole entry, looked up): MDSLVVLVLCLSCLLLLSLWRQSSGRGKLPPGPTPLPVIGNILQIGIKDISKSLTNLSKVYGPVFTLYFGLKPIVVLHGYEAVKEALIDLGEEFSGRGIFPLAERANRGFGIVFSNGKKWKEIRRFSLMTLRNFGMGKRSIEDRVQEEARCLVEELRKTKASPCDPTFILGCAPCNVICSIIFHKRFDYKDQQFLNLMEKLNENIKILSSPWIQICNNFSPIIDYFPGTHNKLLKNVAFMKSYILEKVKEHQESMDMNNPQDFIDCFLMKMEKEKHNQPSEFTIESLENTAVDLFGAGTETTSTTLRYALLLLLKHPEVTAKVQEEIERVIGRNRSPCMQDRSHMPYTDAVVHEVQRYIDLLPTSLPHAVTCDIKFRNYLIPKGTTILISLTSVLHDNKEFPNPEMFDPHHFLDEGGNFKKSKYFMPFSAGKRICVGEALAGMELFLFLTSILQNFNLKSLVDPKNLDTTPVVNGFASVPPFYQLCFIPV
CYP2C19 act – cytochrome P450 2C19 (human) activation. recombinant CYP2C19, luciferin-H EGE luminescence; hits give high values; 0 = fully inhibited enzyme, 1 = untreated enzyme. activation factor at 5 µM. 96,000 tested, under 10 active;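 active = activation factor of at least 2 at 5 µM in the primary screen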;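 also: 0 = wells with 2.5 mM tranylcypromine and 1 = vehicle-only wells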
CYP2C9 inhib – blocks human cytochrome P450 2C9. P11712. CYP2C9 Supersomes, luciferin-H conversion, luminescence. inhibition, % at 5 µM. 96,000 compounds, 20% hits;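 active = blocking of liver enzyme CYP2C9 beyond about 50% at 5 µM, limit read from the data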
PostGolgi yeast – growth inhibition of a yeast mutant, post-Golgi transport screen; AID 739; 98,000 compounds, 0.9% hits; inhibition, % at 10 µM; post-Golgi transport phenotypic cell assay;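 also: yeast cells grown in 1536-well plates; yeast grown about 18 h at 30C before absorbance read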
CYP2C19 inh – inhibitors of human CYP2C19 | P33261 | CYP2C19 Supersomes, luciferin-H EGE luminescence, 30 min | inhibition, % at 5 µM | 96,000 compounds, 21% hits | AID 778;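 active = CYP2C19 inhibition above a set limit at 5 µM in the primary screen, cut at about 50% in these data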;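 also: plate controls were negative control wells for no effect and 2.5 mM tranylcypromine positive control for full effect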
The depositor's hits bear a star; / = not tested or not shown. Sampled rows, rich in hits. Any-hit rate of the full collection: about 32%. Rule as the data show it, unless noted: active = inhibition above about 30%; inactive = the rest.

SMILES	PostGolgi ctrl	CYP2C9 activ	CYP2C19 act	CYP2C9 inhib	PostGolgi yeast	CYP2C19 inh
Cc1nn2c3c(cnc2c1-c1ccccc1)C(=O)CC(c1ccccc1)C3 (configuration not stated)	2.0	0.5	0.6	53.8*	1.0	35.9
O=[N+]([O-])c1ccc(Sc2nccn2Cc2ccccc2)c([N+](=O)[O-])c1	16.0	0.6	0.5	35.4	-0.6	50.7*
CCN(CC)S(=O)(=O)c1ccc(C)c(C)c1	20.9	3.4*	0.2	-237.2	1.5	82.2*
Cc1cc(C(=O)OCC(=O)c2c(N)n(C)c(=O)n(C)c2=O)c(C)n1-c1ccccc1	17.4	0.6	0.9	36.4	-5.5	14.4
COc1ccc(-c2nsc(C(=O)N(c3ccc(F)cc3)C(C(=O)NC3CCCC3)c3ccc(OC)cc3)c2N)cc1 (configuration not stated)	0.9	0.9	1.1	9.7	6.5	-6.5
CC(=O)Oc1ccc(NC(=O)CSc2ccccc2)cc1	37.2*	0.5	0.3	53.1*	-7.6	69.3*
O=C(O)CCNS(=O)(=O)c1ccc(Oc2ccccc2Cl)cc1	0.0	0.8	1	16.7	15.9	1.8
Cc1cccc(OCCSc2nnc(-c3ccoc3C)n2C)c1	26.7	0.4	0	57.5*	-5.3	97.6*
CCn1c(SCC(=O)NCc2ccc(C)cc2)nnc1-c1ccncc1	6.8	0.6	0.8	42.6	15.9	20.4
NC(=O)C1CC(=O)N(Cc2ccc3c(c2)OCO3)C(=Nc2ccccc2)S1 (configuration not stated)	3.8	0.5	0	51.7*	-3.0	95.9*
N/C(=N\c1nc2ccccc2o1)NC(=O)c1ccc(F)cc1	0.8	1.4	0.9	-35.9	-7.7	10.5
CC(Nc1ccc(Br)cc1)C(=O)N/N=C/c1ccccc1OCc1ccccc1 (configuration not stated)	26.1	0	0.1	95.3*	16.8	89.3*
CCN(CC)S(=O)(=O)c1ccc(NC(=O)COc2c(OC)cccc2OC)cc1	10.3	0.6	0.8	36.3	-0.8	22.3
COCCCNC(=O)C1CCN(S(=O)(=O)N(CC(C)C)CC(C)C)CC1	8.7	1	/	4.3	0.5	/
O=C(OCc1ccc(Cl)cc1Cl)c1ccncc1	14.4	0.6	0.3	43.7	7.2	69.4*
Cc1c(Cl)cccc1NC(=S)NN1CCOCC1	6.9	1.1	0.3	-6.8	2.3	67.4*
COCCNC(=O)CN1CCC(n2c(C)nc3cc(C(F)(F)F)ccc32)CC1	4.6	1	0.8	3.7	1.3	16.3
Cc1ccc(CSc2sc(C(=O)c3ccccc3)c(N)c2C#N)cc1	2.4	0.4	0.7	61.3*	-5.0	30.8
CCOC(=O)c1sc2cc([N+](=O)[O-])cc(SCC(C)C)c2c1N	-2.2	0.8	1.1	17.2	-18.9	-7.0
COc1ccccc1-n1cnnc1SCC(=O)N1CCN(S(=O)(=O)c2ccccc2)CC1	18.0	1	0.4	3.1	-2.1	60.0*
O=C(C1CCN(c2nnc(-n3cccc3)s2)CC1)N1CCN(c2cccc(C(F)(F)F)c2)CC1	-0.3	0.5	0.5	54.8*	1.0	52.5*
CCOc1ccc(N(CC(=O)NCCCOC)S(C)(=O)=O)cc1	10.5	1.1	0.9	-10.3	3.5	9.6
CC1(C)CC(=O)C(/C=N/n2cnc3ccccc3c2=O)=C(O)C1	10.4	1	1	-1.0	-1.3	-4.8
COc1ccc(N(CC(=O)NCc2ccco2)S(=O)(=O)c2c(C)nn(C)c2C)cc1	-3.4	0.8	0.3	19.6	0.3	74.8*
O=C(c1ccc(F)cc1)N1C2CCC1CC(O)(c1ccc(F)cc1)C2 (configuration not stated)	-4.3	1	0.9	-4.2	2.8	12.6
SMILES	PostGolgi ctrl	CYP2C9 activ	CYP2C19 act	CYP2C9 inhib	PostGolgi yeast	CYP2C19 inh
Cc1ccc(N2C(=O)CSC2c2c(F)cccc2Cl)cc1 (configuration not stated)	15.2	0.4	0.1	58.2*	29.1	93.1*
O=[N+]([O-])c1nn(-c2ccc3c(c2)OCCO3)n(O)c1=Nc1ccc(Cl)cc1	57.2*	0.9	0.8	5.7	39.5*	20.8
COc1ccc(/C=C/C(=O)Oc2cccc(/C=N/NC(=O)COc3c(C)cccc3C)c2)cc1	-2.3	0.5	1	49.1	-6.3	-0.2
Cc1cc(C)nc(NC2=NCC(=O)N2c2ccccc2Br)n1	4.1	/	/	/	3.2	/
N#Cc1nc(COc2ccccc2)oc1N1CCN(Cc2ccccc2)CC1	5.5	0.1	0.2	92.7*	-5.2	77.7*
COc1ccc2nc(NC(=O)CN(c3ccc(C)cc3)S(=O)(=O)c3c(C)nn(C)c3C)sc2c1	49.7*	0.3	0.5	68.3*	-3.6	48.3
Cc1nn(C)c(C)c1S(=O)(=O)Nc1ccc2c(c1)OCO2	4.6	1	0.2	4.1	5.7	80.8*
O=S(=O)(NC1CCCCC1)c1ccc(Cl)s1	7.4	0.2	0.1	84.6*	8.1	90.5*
CC1(C)Cc2c(C#N)c(N)sc(=S)c2CS1	2.6	0.8	1	22.1	1.4	4.4
Cc1nnc(SCC(=O)c2cc(C)n(-c3c(C)n(C)n(-c4ccccc4)c3=O)c2C)s1	7.2	0.8	1	21.8	2.8	-4.0
CC(=O)N1CCN(S(=O)(=O)c2ccc(C)cc2)C1C(C)C (configuration not stated)	-9.2	1	0.3	1.4	5.6	68.8*
N#Cc1cnc(SCC(=O)c2ccccc2)nc1N	10.8	1	0.6	4.6	-4.9	37.1
Cc1nc(C)c(-c2csc(NCc3ccccc3)n2)s1	7.5	0.8	0.2	17.4	-4.5	82.9*
CC1Cc2ccccc2N1C(=O)CSc1nc2c(c(=O)n(C)c(=O)n2C)n1Cc1ccccc1 (configuration not stated)	21.4	0	0.2	95.6*	23.1	76.3*
CC(C)(C)c1ccc(S(=O)(=O)N2CCN(CCC#N)CC2)cc1	2.3	1.4	0.5	-38.1	1.4	50.0*
COc1ccc(S(=O)(=O)Nc2ccc(F)c(Cl)c2)cc1OC	-3.4	0.4	0	56.5*	-4.4	99.6*
O=C(NCCN1CCCC1)c1ccc2c(=O)n(CCc3ccccc3)c(=O)[nH]c2c1	6.2	0.9	0.8	13.1	-1.1	18.1
COc1cc2cc3c(N)c(C(=O)Nc4sc(C)c(C)c4C#N)sc3nc2cc1OC	10.7	0.8	1	17.5	-10.3	4.2
Cc1cccc2cc(CN(Cc3cccs3)Cc3nnnn3Cc3ccccc3)c(=O)[nH]c12	14.8	0.6	0.4	41.7	-4.6	64.7*
O=[N+]([O-])c1nn(-c2ccc3c(c2)OCCO3)n(O)c1=NCCCO	14.7	0.9	1	12.8	0.2	1.5
Clc1ccc(-c2n[nH]c3c2CCC3)cc1Cl	69.2*	0.6	0.9	37.6	101.0*	12.7
CN1CCN(c2ccccc2NC(=O)c2cc3ccccc3o2)CC1	6.0	0.9	1	12.7	8.3	-0.5
Cn1c(Cc2ccccc2)nnc1SCC(=O)c1cccs1	-6.5	0.6	0	44.4	-7.8	95.2*
c1cc(CSc2nnc(-c3ccc4c(c3)OCO4)o2)ccn1	8.9	0.1	0.1	87.3*	-2.0	94.4*
COc1nc(NS(=O)(=O)c2ccc(C)cc2)nc(C)c1Cl	10.6	0.3	0.3	71.0*	-4.4	68.0*
COc1ccc(CCNc2oc(COc3ccccc3F)nc2C#N)cc1OC	26.1	0.1	0	91.1*	-2.9	96.2*
COc1ccc(C2=NCC(CSc3nnc(-c4ccc5c(c4)OCO5)o3)S2)cc1 (configuration not stated)	37.1*	0.6	0.5	37.7	6.1	45.9
